Rows were chosen to be rich in hits. Some 17% of all compounds tested hit in one or more screens of this group.
TDP1 cell CPT: growth inhibition of DT40 Tdp1-/-;hTDP1 cells with camptothecin (screen for TDP1 inhibitors); AID 686979; chicken DT40 Tdp1-/-;hTDP1 cells + 20 nM CPT, ATP luminescence, 48 h; Potency, µM (series often up to 46.2 µM), for the others: top-dose activity change, negative = growth inhibition, hits mostly inhibitors; 12% of 420,000 active; further: on the % scale 0 is the no-effect control and ±100 the full control effect; nearly all actives have a fitted effect of over 55% in size
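Chicken DT40 Tdp1-/- cells stably complemented with human TDP1 were seeded at 400 cells/well in medium containing 20 nM camptothecin, exposed to pin-transferred compounds, and grown at 37 °C for at least 48 hr. Viability was read as ATP luminescence.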
HT1080NT lethal: kills 2HG-producing HT-1080-NT fibrosarcoma cells; AID 686970; Potency, µM (doses to about 46.1 µM), without a hit: top-dose activity, negative = less viability, most hits filed as cytotoxic; HT-1080-NT fibrosarcoma viability, CellTiter-Glo ATP luminescence, 48 h; 1.6% of 360,000 active;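 further: NT is the 2HG producing partner of a matched IDH1 knockdown line; 0% = DMSO-treated cells and -100% = media-only wells without cells; nearly all actives have a fitted effect of over 55% in size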
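Fibrosarcoma NT cells, 750 per well in 5% FBS RPMI, were exposed to compound for 48 hours. Viability: CellTiter-Glo luminescence.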
HepG2 tox: counter-screen for TGF-b inhibitors: cytotoxicity in HepG2 cells; HepG2 CAGA-GFP viability, ATP luminescence, 18 h; Potency, µM (series often up to 46.1 µM), without a hit: at the highest dose activity change, negative = cytotoxicity, actives largely listed as cytotoxic; 0.76% of 410,000 active; AID 588856
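HepG2 CAGA-GFP cells (1000/well, DMEM with 1% FBS) received compound, then TGF-beta at 500 pg/mL final, and were incubated 18 hours at 37 degrees C. Viability was read by CellTiter-Glo luminescence. Media-only wells were set as complete cell-killing and DMSO as no toxicity.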
TGFb inhibitor: blocks TGF-b signaling. AID 588855. 1.2% of 410,000 active. Potency, µM (doses to about 46.1 µM), without a hit: at the top dose activity, negative = inhibition, usual class: inhibitors. HepG2 CAGA-GFP TGF-b/SMAD3 reporter, GFP fluorescence, 18 h; TGF-beta stimulated, 500 pg/mL final; further: on the % scale 0 is the no-effect control and ±100 the full control effect; nearly all actives have a fitted effect of over 65% in size
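Inhibition was scored as loss of TGF-beta-induced (500 pg/mL final, 18 hours, 37 degrees C) GFP in HEPG2 cells carrying a CAGA-GFP reporter, in DMEM with 1% FBS. Well GFP was summed per cell; Activity was normalised to unstimulated and stimulated DMSO wells, then concentration-response fitting.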
HT1080 IDH1KD tx: toxicity to HT-1080 IDH1 knockdown cells (counter line). HT-1080 IDH1 knockdown viability, ATP luminescence, 48 h. Potency, µM (highest dose often 46.1 µM), inactives show at the top dose activity, negative = toxicity, most hits filed as cytotoxic. 2% of 360,000 active. AID 686971;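 further: 0% = DMSO wells and -100% = cell-free medium wells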
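Using the IDH1-knockdown HT-1080 line run in the same batch and compound series as the NT line, viability after 48 h at 37 °C was determined by CellTiter-Glo luminescence and expressed as % activity.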
DT40 TDP1 no CPT: qHTS for Inhibitors of human tyrosyl-DNA phosphodiesterase 1 (TDP1): qHTS in cells in absence of CPT | DT40 Tdp1-/- hTDP1 cells, no CPT, ATP luminescence, 48 h | 15% of 420,000 active | Potency, µM (titrated, usually from 46.2 µM), for the others: at the top dose activity change, negative = growth inhibition, hits mostly inhibitors | AID 686978, 2013; further: on the % scale 0 is the no-effect control and ±100 the full control effect; nearly all actives have a fitted effect of over 55% in size
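Compound effects on proliferation are scored in DT40 Tdp1-/-;hTDP1 cells in the absence of CPT. ATP levels (CellTiter-Glo luminescence) are recorded after a ≥48 hr, 37 °C incubation.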
The depositor's hits bear a star; ? = inconclusive; . = no result shown; [ ] = dose if it differs, or a comment. The call rests on the fitted dose curve; in most records, active means well fitted curve in the direction sought with a large enough effect; inconclusive means small, poorly fitted or top-dose-only effect, or another doubt; inactive means no such curve, though single readings can be large; an effect the other way counts as inactive or inconclusive. Potency means the concentration at half of the fitted maximal effect.

SMILES	TDP1 cell CPT	HT1080NT lethal	HepG2 tox	TGFb inhibitor	HT1080 IDH1KD tx	DT40 TDP1 no CPT
CCOC(=O)c1ccc(OCCOc2cccc(C)c2)cc1	-6%	14%	-11%	-4%	8%	8%
CCOc1cc(CN2CCN(S(=O)(=O)c3ccc(C)cc3)CC2)ccc1OC	?	.	1%	?	.	16µM*
CCOC(=O)[C@]12CCCC=C1N(Cc1cccc3ccccc13)C(=O)[C@H](CC(=O)NCCCOC)C2	?	3%	.	.	3%	?
O=C(Nc1c[nH]c(=O)[nH]c1=O)c1cc([N+](=O)[O-])cc([N+](=O)[O-])c1	-2%	-16%	-19%	-22%	-7%	1%
CN(CC(=O)Nc1cc(Cl)ccc1-n1cncn1)Cc1ccccc1N1CCOCC1	23µM*	-15%	3%	-1%	-2%	?
O=C(CSc1ncnc2sc3c(c12)CCCC3)c1ccccc1	29µM*	-4%	-8%	6%	-5%	?
Nc1nc2cc(Cl)ccc2cc1C(=O)NCCCc1ccccc1	?	?	.	.	-23%	15µM*
Cc1coc2cc3oc(=O)c(CCC(=O)N4CCCCC4)c(C)c3cc12	13µM*	.	-33%	-16%	.	21µM*
Cc1ncc(COP(=O)(O)O)c(CN)c1O	-5%	.	.	.	.	-22%
Cc1ccc(CNCc2ccccc2)s1	-22%	.	-6%	0%	.	-14%
COc1ccc(/C=C/C(=O)N2CCc3c(cnc(C)c3CNC(=O)c3ccsc3)C2)cc1OC	6%[9.04 µM]	.	.	.	.	-27%
CC(Cc1cccs1)NC(=O)Nc1ccccc1 (stereo not drawn)	-28%	10%	-10%	-14%	1%	-9%
CCCNC(=O)C1(C)CCN(C(=O)/C=C/c2ccccc2)C1 (stereo not drawn)	5%	?	-6%	-12%	13%	0%
Cc1ccc(Cn2nc(C)c(NC(=O)c3cc(-c4ccc5c(c4)OCO5)on3)c2C)cc1	16µM*	8.9µM*	11µM*	-21%	?	?
CSc1nnc(-c2ccccc2)n1C	-3%	9%	-6%	-10%	23%	-4%
COc1ccc(-c2nc3scc(CCNS(=O)(=O)c4c(C)noc4C)n3n2)cc1	?	.	-8%	-25%	.	?
C=CCOc1ccc(/C=C2\SC(N)=NC2=O)cc1OC	?	-1%	-6%	6%	2%	-19%
Cc1ccc(C)c(NC(=O)CN(C)C(=O)c2cc(C3CC3)nn2-c2ccccc2)c1	16µM*	-13%	-29%	?	0%	?
CC(NC(=O)c1ccc(N2Cc3ccccc3Oc3ncccc32)s1)c1ccccc1 (stereo not drawn)	-21%	.	0%	-13%	.	?
O=C(Cn1c2c(sc1=O)C1c3ccccc3OCC1CS2)Nc1ccc(Cl)c(Cl)c1 (stereo not drawn)	9.2µM*	-18%	-5%	-17%	-15%	16µM*
Cc1cc(C)nc(NC(=NCCc2c[nH]c3ccccc23)NC(=O)Nc2ccccc2)n1	?	-20%	-25%	?	-28%	18µM*
CC(NC(=O)C1CC1)C(c1cccs1)N1CCN(c2ccccc2)CC1 (stereo not drawn)	?	-2%	-2%	1%	0%	?
CC(C)C1C(=O)N(Cc2cn(CCC3OCCO3)nn2)CCS(=O)(=O)N1Cc1ccc(-c2ccccc2Cl)cc1 (stereo not drawn)	16µM*	?	9%	?	?	15µM*
Cc1ccc(-c2csc(NC(=O)CCNC(=O)c3ccco3)n2)cc1	-2%	-20%	1%	2%	-18%	?
CC(Cc1ccccc1)=NNc1ccc([N+](=O)[O-])cc1[N+](=O)[O-]	16µM*	?	6%	0%	-18%	7.3µM*
SMILES	TDP1 cell CPT	HT1080NT lethal	HepG2 tox	TGFb inhibitor	HT1080 IDH1KD tx	DT40 TDP1 no CPT
O=C1NC(Cc2ccccc2)c2nc3cc(F)ccc3c(=O)n2-c2ncccc21 (stereo not drawn)	-5%	-6%	-23%	5%	-9%	-9%
COc1cc(/C=C/C(=O)OCC(=O)Nc2ccc3[nH]c(=O)[nH]c3c2)ccc1OC(F)F	-6%	7%	15%	6%	6%	-7%
O=C(CCSC1=NCCCN1)c1ccc(F)cc1	1.8µM*	-3%	-9%	-30%	2%	2.9µM*
CCCN(CCC)CCCNC(=O)c1cc2c(-c3ccc(Cl)cc3)nn(C)c2s1	13µM*	.	-46%	?	.	8.2µM*
Cc1ccc(Cl)cc1N1CCN(c2nc3ccc(C(=O)c4ccccc4)cc3n3cnnc23)CC1	18µM*	.	-30%	0%	.	23µM*
CCn1c(C)c(CS(=O)(=O)c2ccccc2)[nH]c1=O	4.1µM*	?	-27%	-11%	?	2.9µM*
CCOC(=O)C1Nc2ccc(OC(F)(F)F)cc2C2C=CCC12 (stereo not drawn)	?	-5%	-11%	-16%	-10%	?
COc1ccc(OCC(=O)Nc2cccc3ncccc23)cc1	?	9%	12%	18%	6%[9.24 µM]	-19%
CCN(CC)S(=O)(=O)c1ccc(N/N=C(\C)c2ccc3c(c2)OCO3)c([N+](=O)[O-])c1	?	-5%	5%	-2%	6%	15µM*
COc1ccc(-c2c(C)sc(NC(=O)c3ccnn3C)c2C#N)cc1	-11%	13µM*	9%	9%	21µM*	?
O=C(Nc1cccc(S(=O)(=O)N2CCCCCC2)c1)c1cc(=O)c2ccccc2o1	23µM*	-10%	-23%	?	-18%	13µM*
O=C1[C@H]2[C@@H]3CCN1CCC[C@@H]2C=C[C@@H]3c1ccc(Br)cc1	?	-30%	.	.	?	18µM*
Cc1cccc(OCC(=O)N2CCC(c3nc4ccccc4o3)CC2)c1C	?	.	-36%	-1%	.	?
CC(C)(C)c1ccc(C(=O)NCC2CCCN2S(=O)(=O)c2ccccc2)cc1 (stereo not drawn)	8.2µM*	?	-14%	-18%	-14%	12µM*
Cc1ccccc1NC(=S)N/N=C/C(C)c1ccccc1 (stereo not drawn)	10µM*	-1%	4%	0%	-13%	13µM*
O=C(O)C1C2C=CC(O2)C1C(=O)Nc1ccc(S(=O)(=O)Nc2ccccc2)cc1 (stereo not drawn)	15µM*	2%	-27%	0%	?	?
COc1cccc(C(=O)COC(=O)c2cc(-c3cccs3)nc3ccccc23)c1	?	.	-12%	-17%	.	16µM*
